Measurements from PubChem BioAssay AID1159580 (chemical genetic matrix, 2015).
In all, about 5,500 compounds went through this assay and about 2,000 (36%) were called active. About 18% were inconclusive and are not listed. No stated cut-off is given here; in the data, active means normalized growth mostly below about 0.91 (no sharp cut-off); inconclusive means no clear call, values can overlap the other calls; inactive means mostly above about 0.92. This is one part of the list.

Assay: chemical genetic growth profiling, strain panel (AID 1159580);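 further: tested at 20 µM; growth read once vehicle control cultures reached saturation at 30 °C; 1 = growth at the plate median or of vehicle wells; lower values mean less growth of the strain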
Details: S. cerevisiae deletion strains, growth OD

Measured: normalized growth

CC(=O)O[C@H]1CCC2(C)C3=C(CCC2C1(C)C)[C@@]1(C)CC[C@@H](C(C)CCC=C(C)C)[C@]1(C)CC3 (stereo partly drawn)
active: locus YIR030C, strain dcg1, active compounds read low 1.08 [resistant]
inactive: locus YAL021C, strain ccr4, active compounds read low 1.02 | locus YAL026C, strain drs2, active compounds read low 1.03 | locus YAL030W, strain snc1, active compounds read low 1.03 | locus YBL061C, strain skt5, active compounds read low 1.04 | locus YBR009C, strain hhf1, active compounds read low 1.03 | locus YBR021W, strain FUR4, active compounds read low 0.912 | locus YBR023C, strain chs3, active compounds read low 1.03 | locus YBR171W, strain sec66, active compounds read low 1.05 | locus YBR229C, strain ROT2, active compounds read low 1.04 | locus YBR231C, strain swc5, active compounds read low 1.04 | locus YBR279W, strain paf1, active compounds read low 1.02 | locus YCL011C, strain gbp2, active compounds read low 1.04 | locus YCL016C, strain dcc1, active compounds read low 1.03 | locus YCL029C, strain bik1, active compounds read low 1.01 | locus YCL061C, strain MRC1, active compounds read low 1.04 | locus YCL069W, strain vba3, active compounds read low 1.03 | locus YCR088W, strain abp1, active compounds read low 1.03 | locus YDL005C, strain med2, active compounds read low 1.03 | locus YDL035C, strain GPR1, active compounds read low 0.911 | locus YDL040C, strain nat1, active compounds read low 1.03 | locus YDL074C, strain BRE1, active compounds read low 0.973 | locus YDL101C, strain DUN1, active compounds read low 1.02 | locus YDL185W, strain tfp1, active compounds read low 1.05 | locus YDL192W, strain arf1, active compounds read low 1.03 | locus YDR001C, strain nth1, active compounds read low 1.03 | locus YDR069C, strain doa4, active compounds read low 1.03 | locus YDR101C, strain arx1, active compounds read low 1.02 | locus YDR137W, strain rgp1, active compounds read low 1.02 | locus YDR150W, strain NUM1, active compounds read low 1.05 | locus YDR159W, strain sac3, active compounds read low 1.07 | locus YDR162C, strain NBP2, active compounds read low 1.01 | locus YDR195W, strain ref2 1.03 | locus YDR297W, strain sur2, active compounds read low 1.03 | locus YDR318W, strain mcm21, active compounds read low 1.02 | locus YDR334W, strain swr1, active compounds read low 1.04 | locus YDR335W, strain msn5, active compounds read low 1.02 | locus YDR388W, active compounds read low 1.06 | locus YDR392W, strain spt3, active compounds read low 1.04 | locus YDR502C, strain sam2, active compounds read low 1.01 | locus YEL003W, strain gim4, active compounds read low 1.02 | locus YEL037C, strain rad23, active compounds read low 1.02 | locus YEL061C, strain CIN8 (second series), active compounds read low 1.03 | locus YEL061C, strain CIN8, active compounds read low 1.04 | locus YER015W, strain faa2, active compounds read low 1.03 | locus YER016W, strain bim1, active compounds read low 1.04 | locus YER110C, active compounds read low 1.06 | locus YER111C, strain swi4, active compounds read low 1.04 | locus YER155C, strain BEM2 (second series), active compounds read low 1.04 | locus YER155C, strain BEM2, active compounds read low 1.03 | locus YER167W, strain BCK2, active compounds read low 1.03 | locus YFR010W, strain ubp6, active compounds read low 1.03 | locus YGL078C, strain dbp3, active compounds read low 0.932 | locus YGL086W, strain mad1, active compounds read low 1.02 | locus YGL167C, strain pmr1, active compounds read low 1.04 | locus YGL173C, strain kem1, active compounds read low 1.02 | locus YGL227W, strain vid30, active compounds read low 1.03 | locus YGL240W, strain doc1, active compounds read low 1.03 | locus YGL248W, strain PDE1, active compounds read low 1 | locus YGL253W, strain hxk2, active compounds read low 1.02 | locus YGR078C, strain PAC10, active compounds read low 1 | locus YGR135W, strain pre9, active compounds read low 1 | locus YGR229C, strain SMI1, active compounds read low 0.963 | locus YGR252W, strain gcn5, active compounds read low 0.884 | locus YHR013C, strain ard1, active compounds read low 1.08 | locus YHR027C, strain rpn1, active compounds read low 1.02 | locus YHR079C, strain IRE1 (second series), active compounds read low 1.06 | locus YHR094C, strain hxt1, active compounds read low 1.06 | locus YHR129C, strain ARP1, active compounds read low 1.04 | locus YHR142W, strain chs7, active compounds read low 1.04 | locus YHR200W, strain rpn10, active compounds read low 1.03 | locus YIL066C, strain RNR3, active compounds read low 1.02 | locus YIL073C, strain SPO22, active compounds read low 1.06 | locus YIL125W, strain kgd1, active compounds read low 1.01 | locus YJL092W, strain hpr5, active compounds read low 1.03 | locus YJL095W, strain BCK1 (second series), active compounds read low 1.03 | locus YJL095W, strain BCK1, active compounds read low 1.03 | locus YJL115W, strain asf1, active compounds read low 1.04 | locus YJL129C, strain trk1, active compounds read low 1.07 | locus YJL134W, strain LCB3, active compounds read low 1.04 | locus YJL154C, strain vps35, active compounds read low 1.03 | locus YJL164C, strain tpk1, active compounds read low 1.02 | locus YJL166W, strain qcr8, active compounds read low 1.03
